Compound activity as filed in PubChem BioAssay.
This is one part of a sample in which hits are shown more often than they occur.
TTR transcr act – increases transthyretin transcription; activation, % at 16.7 µM; hit rate 1.3% among 92,000; SH-SY5Y TTR promoter Gaussia luciferase, luminescence; 100% = recombinant luciferase protein wells;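 active = activation above the mean of all tested compounds plus 3 SD, cut at about 9.5% in these data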;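 also: cells exposed to compounds for one day before reading; 0% = median of all test compound wells on the plate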
* = called active by the depositor.

CC(C)Oc1ccc(-c2csc(N3CCC(C(N)=O)CC3)n2)cc1 was read as TTR transcr act -2.
C=C(C)Cn1c(Sc2nnc(C)s2)nc2c1c(=O)[nH]c(=O)n2C was read as TTR transcr act 12*.
Screening CCOC(=O)C(C)NC(=O)C(NC(=O)C1CCC(CC)CC1)C(C)C (centres undefined) returned TTR transcr act 10.5*.
For CCn1nc(NS(=O)(=O)c2ccc(NC(C)=O)cc2)c2cc3ccccc3nc21 the results were TTR transcr act 0.
For O=c1[nH]c2ccccc2nc1N1CCOCC1 the results were TTR transcr act 0.
For Cn1c(=O)cc(SCC(=O)NCc2ccco2)c2ccccc21 the results were TTR transcr act 11*.
`COCCCNC(=O)c1ccc(Cn2c(=O)c3ccccc3n(Cc3ccc(Br)cc3)c2=O)cc1` gave TTR transcr act 0.
For CC1CCN(c2nnc(N3CCC(C)CC3)c3ccccc23)CC1 the results were TTR transcr act 15.3*.
`COC(=O)c1cc(OC)c(OC)cc1NC(=S)Nc1cccc(Cl)c1` gave TTR transcr act 17*.
`Cc1ccccc1C(=O)NC1CCCCN(Cc2ccc(Cl)cc2)C1=O` (centres undefined) gave TTR transcr act 1.
`CN(C)[C@@H]1CCN(c2ccc3c(c2)O[C@@H]2CCN(C2)S3(=O)=O)C1` gave TTR transcr act -1.
O=S1(=O)c2c(cccc2N2CCC[C@H]2CO)O[C@@H]2CCN1C2 was read as TTR transcr act 1.
`O=C(CCN1C(=O)c2ccccc2C1=O)Nc1nc2ccccc2s1` gave TTR transcr act -1.
O=C(Nc1ccc(OC(F)(F)F)cc1)Nc1nc2ncccn2c1-c1ccc(C(F)(F)F)cc1 was read as TTR transcr act 1.
`COc1cc(NC(=O)NC2CCCCN(Cc3ccc(Cl)cc3)C2=O)cc(OC)c1` (centres undefined) gave TTR transcr act 2.
Cc1nnc(SCCn2c(N3CCCCC3)nc3c2c(=O)[nH]c(=O)n3C)s1 was read as TTR transcr act 1.
Screening O=C(CN[C@@H](Cc1c[nH]c2ccccc12)C(=O)NCCc1c[nH]c2ccccc12)NC1CCCCC1 returned TTR transcr act -1.
`C[n+]1cc(C(O)(c2ccccc2)c2ccccc2)n2ccccc21` gave TTR transcr act 0.
Screening Cc1nc(C)c(-c2ccc(SCc3ccc(Cl)cc3)nn2)s1 returned TTR transcr act -2.
Screening COc1ccc(NC(=O)c2oc3ccccc3c2CSC)cc1S(=O)(=O)N1CCOCC1 returned TTR transcr act -1.
`N/C(=N\OC(=O)c1cccnc1)c1ccc(Cl)cc1Cl` gave TTR transcr act 0.
For CCOC(=O)c1[nH]c2ccc(OC)cc2c1NC(=O)CCN1CCSCC1 the results were TTR transcr act 6.
CCCOc1ccc(N2C(=O)CC(SC(=NC)Nc3ccc(F)cc3)C2=O)cc1 (centres undefined) was read as TTR transcr act 0.
For O=S(=O)(c1ccc(CN2CCOCCOCCN(Cc3ccc(S(=O)(=O)C(F)(F)F)cc3)CCOCC2)cc1)C(F)(F)F the results were TTR transcr act -2.
For COc1cccc(NC(=O)C2CCCN2S(=O)(=O)c2ccc3c(c2)C(C)(C)C(=O)N3C)c1 (centres undefined) the results were TTR transcr act -1.
For CC(C)OC(=O)C1C(=O)CC(C)(O)C(C(=O)OC(C)C)C1c1cccnc1 (centres undefined) the results were TTR transcr act 12*.
`CCn1c(SCC(=O)Nc2cccc(OC)c2)nc2ccccc2c1=O` gave TTR transcr act -2.
For CC1(c2cc([N+](=O)[O-])cc([N+](=O)[O-])c2)CC(C)(C)N(C(=O)c2ccccc2)c2ccccc21 (centres undefined) the results were TTR transcr act 13.8*.
Screening CN1C2=N[C@H](c3ccccc3Br)CC(=O)N2/C(=C\c2ccccc2)[C@@H]1c1ccccc1 returned TTR transcr act 0.
CCc1nnc(NC(=O)c2c(C)nn(-c3ccccc3)c2Cl)s1 was read as TTR transcr act 21.9*.
`Cc1ccc(OCc2nc(-c3ccccn3)no2)c(Br)c1` gave TTR transcr act 14*.
Screening CC(C)CN(C(=O)CSc1nnnn1C)C1CCS(=O)(=O)C1 (centres undefined) returned TTR transcr act 2.
`COC(=O)[C@]12C[C@H](CC(=O)N3CCCCC3)C(=O)N(Cc3ccco3)C1=C[C@H](COCc1ccccc1)O[C@@H]2C` gave TTR transcr act 0.
Oc1ccc(CNc2ccc(C(F)(F)F)cc2F)c2cccnc12 was read as TTR transcr act 1.
Screening O=C(NCC(c1ccccc1)c1ccccc1)[C@H](Cc1c[nH]c2ccccc12)NC1(C(=O)NC2CCCCC2)CCC1 returned TTR transcr act 0.
`CSc1nnnn1-c1ccc(C)c(Cl)c1` gave TTR transcr act 0.
Screening CC(C)CNC(=O)OCc1cn(Cc2ccccc2)nn1 returned TTR transcr act 2.
Screening OC(COC(c1ccc(Cl)cc1)c1ccc(Cl)cc1)CN1CCN(c2ccccn2)CC1 (centres undefined) returned TTR transcr act 0.
